Sampled rows, rich in hits. Any-hit rate of the full collection: about 2.1%.
PAX8 inh HTS – PAX8 transcriptional activity inhibition. RMG-I TPO-luciferase reporter, SteadyGlo, 24 h. 360,000 compounds, 1.2% hits. inhibition, % at 12.6 µM;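 active means mean replicate inhibition at least 60% with every replicate also reaching 60%; inconclusive means only one of the two criteria is met; inactive means mean below 60% and not all replicates reaching 60%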;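 further: luciferase light reporting Pax8 driven TPO promoter activity; plate controls were median of neutral control wells for no effect and mitoxantrone controls for full effect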
KKLEB tox – reduces viability of KKLEB cystic fibrosis airway cells; KKLEB CF airway cells viability, ATPlite luminescence, overnight; hits give low values; cells stimulated with P. aeruginosa culture filtrate; activity change (cytotoxicity), % at 5 µM; 360,000 compounds, 0.36% hits;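 active means corrected activity change at or below -50% at 5 µM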
CF NFkB block – inhibitors of cystic fibrosis induced NF-kB; KKLEB NF-kB-GFP reporter, PAF-induced, GFP fluorescence overnight; inhibition, % at 5 µM; 360,000 compounds, 0.86% hits;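 active means at least 50% inhibition at 5 µM, scaled per plate between neutral and stimulator controls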;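 further: PAF is a Pseudomonas aeruginosa culture filtrate used as stimulus; plate controls were PAF-stimulated DMSO wells for no effect and unstimulated DMSO wells for full effect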
EWS-Fli block – blocks EWS/Fli oncoprotein-driven transcription; A673 NR0B1-luciferase reporter, viability-normalised; inhibition, % at 12.6 µM; 350,000 compounds, 0.67% hits;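 active means mean inhibition of at least 50% after viability correction, with every replicate also passing that limit; inconclusive means mean reaches 50% but only one of two replicates passes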;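 further: firefly luciferase signal divided by Alamar Blue viability fluorescence both relative to DMSO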
HIF-2a inh – HIF-2a inhibition; inhibition, % at 18.8 µM; 360,000 compounds, 0.72% hits; 786-0 RCC cells HIF-2a reporter, luciferase luminescence, overnight; AID 624352;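 active means inhibition of the luminescence signal of 40% or more relative to plate controls, in a single-dose primary screen at 18.75 µM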
Numbers without * were called inactive; ? = inconclusive; · = no result given.

SMILES	PAX8 inh HTS	KKLEB tox	CF NFkB block	EWS-Fli block	HIF-2a inh
Cc1ccc2[nH]cc(/C=C/c3cc[n+](C)cc3)c2c1	78*	-5	-89	60*	8
Cc1csc(CNc2ncnc3ccc(-c4cccnc4)cc23)c1	-7	-20	17	18	24
COc1ccccc1CNC(=O)C[C@@H]1C[C@@H]2c3cc(NC(=O)CN(C)C)ccc3O[C@@H]2[C@H](CO)O1	0	·	·	-6	·
Cc1nc(Nc2nc3c(c(=O)[nH]2)CCC3)nc2ccccc12	·	-3	65*	·	-82
C[C@H](CO)N1C[C@H](C)[C@@H](CN(C)Cc2ccc(C(F)(F)F)cc2)Oc2ccc(NS(=O)(=O)c3cccs3)cc2C1=O	-9	·	·	-12	·
C=C1CCC[C@]2(C)C[C@H]3OC(=O)C(CNC(CC)CO)[C@H]3CC12 (stereo partly specified)	52	-1	37	14	19
CC(=O)c1cccc(NC(=O)COC(=O)Cn2cnc3ccccc32)c1	-6	-86*	19	1	11
CO[C@H](CN(C)C(=O)c1cc(Cl)cc(Cl)c1)[C@@H](C)CN(C(=O)Nc1ccc(F)cc1)[C@H](C)CO	·	·	·	8	·
COc1ccc(NC(=S)/N=C(\N)Nc2nc(C)c3ccc(C)cc3n2)cc1	18	-5	-20	12	-2
CC(C)C(=O)Nc1ccc2c(c1)C(=O)N(C)[C@@H]1CC[C@@H](CC(=O)O)O[C@H]1CO2	-19	·	·	2	·
C[C@@H]1CCCCO[C@@H](CN(C)C(=O)c2ccncc2)[C@H](C)CN([C@@H](C)CO)C(=O)c2cc(NS(=O)(=O)c3ccc(Cl)cc3)ccc2O1	-7	·	·	-2	·
COc1cc(/C=N/NC(=O)c2ccc(CN3c4cccc5cccc(c45)S3(=O)=O)cc2)cc(OC)c1O	4	-80*	69*	0	10
CC(C)CC#Cc1ccc2c(c1)O[C@H](CN(C)Cc1ccccn1)[C@@H](C)CN([C@@H](C)CO)S2(=O)=O	61*	·	·	31	·
COc1ccc(S(=O)(=O)N(C)C[C@@H]2OCCCC[C@@H](C)Oc3ccc(NC(=O)Nc4ccccc4)cc3C(=O)N([C@H](C)CO)C[C@H]2C)cc1	19	·	·	5	·
C[C@H]1CCCCO[C@@H](CN(C)S(=O)(=O)c2ccccc2)[C@@H](C)CN([C@@H](C)CO)C(=O)c2cc(NC(=O)Nc3ccc(C(F)(F)F)cc3)ccc2O1	76*	·	·	1	·
COC1C=CC=C(C)C(=O)NC2=CC(=O)C(N)=C(CC(C)CC(OC)C(O)C(C)C=C(C)C1OC(N)=O)C2=O (stereo unspecified)	41	17	64*	3	-45
COC(=O)c1ccc2nc(NC(=O)C3CCCCC3)sc2c1	-60	-3	-10	27	24
Cc1ccc(S(=O)(=O)Nc2ccc3c(c2)C(=O)N([C@@H](C)CO)C[C@H](C)[C@H](CN(C)Cc2ccc(C(F)(F)F)cc2)OCCCC[C@H](C)O3)cc1	108*	·	·	6	·
CCNS(=O)(=O)c1ccc(CCC(=O)NCc2cccnc2)cc1	-11	-7	0	-3	16
COC1OC(COC(=O)c2ccccc2)C(OC(=O)c2ccccc2)C1OC(=O)c1ccccc1 (stereo unspecified)	25	-11	-8	-2	27
Cc1cccc(C)c1-c1ccc(CN2C(CC(C)C)C(=O)N(Cc3cn(CC4CCCCC4)nn3)CCS2(=O)=O)cc1 (stereo unspecified)	70*	9	38	0	-6
O=C1C=C(Nc2ccccc2)C(=O)c2ccccc21	·	-8	60*	-35	-164
COC(=O)c1c(C)[nH]c(C(=O)/C=C/c2ccccc2)c1C	·	7	-20	·	-246
CN(C)CC#Cc1ccc([C@@H]2[C@@H](CO)N3C(=O)CN(C(=O)c4cccc(F)c4)C[C@@H]23)cc1	-3	·	·	6	·
C[C@H](CO)N1C[C@H](C)[C@H](CN(C)S(=O)(=O)c2ccc(F)cc2)Oc2ccc(NC(=O)Nc3ccc(F)cc3)cc2CC1=O	·	·	·	-15	·
SMILES	PAX8 inh HTS	KKLEB tox	CF NFkB block	EWS-Fli block	HIF-2a inh
C[C@@H]1CN([C@@H](C)CO)C(=O)c2cc(N(C)C)ccc2O[C@@H](C)CCCCO[C@@H]1CN(C)C(=O)Nc1ccccc1	1	·	·	-5	·
CCc1cnc(N2[C@@H](C#N)[C@@H](c3ccc(C#CCC4CCCC4)cc3)[C@@H]2CO)s1	73*	·	·	-11	·
COc1ccc(S(=O)(=O)Nc2ccc3c(c2)C(=O)N([C@H](C)CO)C[C@H](C)[C@@H](CN(C)S(=O)(=O)c2ccc(C)cc2)OCCCC[C@H](C)O3)cc1	78*	·	·	2	·
C[C@H]1CN([C@@H](C)CO)C(=O)c2cc(NS(=O)(=O)c3ccc(F)cc3)ccc2O[C@@H]1CN(C)Cc1ccc(Cl)c(Cl)c1	-3	·	·	10	·
O=C1ON=C(c2ccccc2)/C1=C/c1ccc(OS(=O)(=O)c2ccccc2)cc1	108*	13	-3	-6	-21
C[C@@H]1CCCCO[C@@H](CN(C)S(=O)(=O)c2cccs2)[C@H](C)CN([C@@H](C)CO)C(=O)c2cc(NC(=O)Nc3ccccc3)ccc2O1	5	·	·	5	·
O=C1C(=O)c2c(ccc3ccccc23)-c2ccccc21	13	-84*	74*	14	-106
O=C(N/N=C/c1c(F)cccc1Cl)C1CC1	-2	3	4	-3	-2
COc1cc(Cn2c3ccc(NC(=O)CCc4ccccc4)cc3c(=O)n2C)ccc1F	38	-20	43	54*	9
COc1cccc(/C=N/NC(=O)c2ccc(N3CCCC3=O)cc2)c1	96*	-28	18	18	-9
C[C@@H]1CN([C@H](C)CO)C(=O)Cc2cc(NC(=O)Nc3ccccc3)ccc2O[C@H]1CN(C)C	-2	·	·	2	·
CCCc1nnc(NC(=O)CCS(=O)(=O)c2ccccc2)s1	78*	-5	9	-25	-21
Cc1noc(C)c1S(=O)(=O)N(C)C[C@H]1OCCCC[C@@H](C)Oc2ccc(NC(=O)c3ccccc3)cc2C(=O)N([C@@H](C)CO)C[C@@H]1C	-5	·	·	0	·
CCOc1ccc2nc(NC(=O)c3cccc(-c4cc5ccccc5oc4=O)c3)sc2c1	-53	-58*	50*	-21	-53
Cc1ccc(S(=O)(=O)c2nc(S(=O)(=O)c3ccccc3)sc2N2CCN(C)CC2)cc1	88*	-4	14	10	-19
Cc1nc2ncccn2c1-c1csc(Nc2ccccc2)n1	-5	1	-21	11	-155
COc1ccc(Cc2nn3c(-c4ccccc4Br)nnc3s2)cc1	·	-8	53*	·	-31
CCc1nnc(NC(=O)c2cccc(S(=O)(=O)N3CCN(C)CC3)c2)s1	-6	6	8	0	16
CN(C)c1cc(Nc2ccc(O)cc2)c([N+](=O)[O-])c2nonc12	-8	0	-4	6	8

Assay outcomes (PubChem BioAssay)
